From PubChem
Pf growth 96h – Primary qHTS for delayed death inhibitors of the malarial parasite plastid, 96 hour incubation | Potency, µM (top dose mostly 28.7 µM), inactives show at the highest dose activity change, negative = inhibition, actives largely listed as inhibitors | P. falciparum luciferase reporter growth, 96 h | 320,000 tested, 6.9% active | AID 504834, 2011; note: % is set by controls: 0 for no effect and ±100 for the full control effect
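Cell-based qHTS: luciferase-tagged P. falciparum in erythrocytes (2% hematocrit, 0.05% parasitemia final) incubated with compounds for 96 hours, 37 C, 5% CO2; luciferase detection reagent then added and luminescence measured.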
AMA1-RON2 inh – qHTS for Inhibitors of AMA1-RON; Towards Development of Antimalarial Drug Lead: Primary Screen; Plasmodium falciparum AMA1 (3D7) - RON2 peptide interaction; AlphaScreen AMA1-biotinylated RON2 peptide binding; Potency, µM (series often up to 58.2 µM), without a hit: top-dose activity change, negative = inhibition, hits mostly inhibitors; 360,000 tested, 0.2% active; AID 720542, 2013;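 note: 0% = vehicle wells and -100% = peptide control; nearly all actives have a fitted effect of over 45% in size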
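AMA1 (3D7) with his tag at 25 nM final met compounds first, then biotinylated RON2 peptide at 25 nM; detection used donor plus acceptor beads, 10 µg/mL apiece, read by AlphaScreen after 30 min at room temperature.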
Pf growth 48h – Primary qHTS for delayed death inhibitors of the malarial parasite plastid, 48 hour incubation | AID 504832, 2011 | P. falciparum luciferase growth in erythrocytes, 48 h | 310,000 tested, 5.9% active | Potency, µM (titrated, usually from 28.7 µM), for inactives: at the top dose activity change, negative = inhibition, actives largely listed as inhibitors; note: % is set by controls: 0 for no effect and ±100 for the full control effect
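Cell-based growth assay: transgenic P. falciparum expressing firefly luciferase, cultured in red cells within RPMI 1640 containing 0.5% w/v Albumax, 24 mM bicarbonate and gentamycin. A drop in luciferase activity indicates inhibition.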
SARS PLpro yeast – qHTS of Yeast-based Assay for SARS-CoV PLP; S. cerevisiae expressing SARS-CoV PLpro, growth rescue; Potency, µM (titrated, usually from 32.9 µM), for inactives: at the highest dose activity, positive = growth rescue, usual class: activators; 330,000 tested, 0.19% active; AID 485353, 2010; calls by dose curve; note: 0% is about no effect; nearly all actives have a fitted effect of over 55% in size
NS1 inh – qHTS Assay for Inhibitors of Influenza NS1 Protein Function; 270,000 tested, 0.4% active; Potency, µM (top dose mostly 46.1 µM), for the others: at the highest dose activity, positive = more growth; calls by dose curve; note: actives are rising curves; nearly all actives have a fitted effect of over 50% in size
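Growth recovery, yeast-based: influenza A NS1 expressed in S. cerevisiae causes slow growth, and suppressors are detected by OD600. The parent strain without NS1 is used as positive control.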
HCV inh – qHTS Assay for Inhibitors of Hepatitis C Virus (HCV); Huh7.5.1 HCVcc-Cre infection, luciferase reporter, 44 h; Potency, µM (top dose mostly 41.8 µM), without a hit: at the highest dose activity change, negative = inhibition, hits mostly inhibitors; 340,000 tested, 3.4% active; note: % is set by controls: 0 for no effect and ±100 for the full control effect
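Infectious HCVcc-Cre (~0.5 moi) was added to cells just after compound, with cells seeded 4 h earlier at 1,000 per well. Luciferase activity after 44 h culture reported infection; substrate was incubated 15 min at room temperature before reading.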
* = called active by the depositor; ? = inconclusive; nt = no result given; [ ] = another dose, or the depositor's remark. In the library only some 12% were active in any assay of this set; here they are far more common. Unless noted, calls come from the whole dose curve; as a rule, active = well fitted curve in the direction sought with a large enough effect; inconclusive = small, poorly fitted or top-dose-only effect, or another doubt; inactive = no such curve, though single readings can be large; an effect the other way counts as inactive or inconclusive. Potency is the fitted concentration of half-maximal effect.

SMILES	Pf growth 96h	AMA1-RON2 inh	Pf growth 48h	SARS PLpro yeast	NS1 inh	HCV inh
Cc1[nH]c2ccc(C(=O)Nc3ccncc3)cc2c1C	11.7µM*	1.6%	?	-1.6%	1.5%	11.2µM*
CCN1CCn2c3c(c4cccc(C)c42)CCCC31 (configuration not stated)	6.5%	-29.7%	?	2.3%	6.6%	-22.7%
COc1ccc(-c2cc(C(=O)Nc3c(C)nn(Cc4ccccc4Cl)c3C)no2)cc1OC	29.7%	-7.6%	?	4.0%	-3.2%	8.91µM*
Cc1ccc(C(C)n2cc(C(=O)NCc3ccccn3)nn2)cc1 (configuration not stated)	28.2%	114.4%	13.3%	0.7%	nt	6.3%
Cc1ccc(C(=O)OCC(=O)NCCc2ccccc2)cc1S(=O)(=O)N1CCOCC1	-7.0%	-2.8%	9.6%	-1.5%	nt	18.2%
O=C(CSc1nnc(COc2ccccc2Cl)o1)NC(=O)NCc1ccco1	?	16.0%	-6.0%	0.1%	2.2%	5.3%
CCn1c(=O)c([N+](=O)[O-])c(N2CCSCC2)c2ccccc21	?	-27.0%	-15.1%	0.4%	0.5%	14.1µM*
C=CCN(c1ccccc1)S(=O)(=O)c1cccc(C(=O)Nc2ccc(N3CCOCC3)cc2)c1	?	?	2.5%	-0.1%	nt	7.08µM*
CC1CN(S(=O)(=O)c2ccc(C(=O)N3CCc4ccccc43)cc2)CC(C)O1 (configuration not stated)	-23.9%	-6.1%	-20.1%	3.5%	nt	18.5%
CCCCC(=O)N(C)c1c(CC)nc2c(OCC(=O)c3ccc(F)cc3)cccn12	nt	0.2%	nt	nt	nt	nt
CC(C)(C)C(=O)Nc1cccc(-c2nc3ccccc3[nH]2)c1	nt	-2.6%	-1.0%	-6.6%	-4.1%	?
O=C(NC1CC1(c1ccccc1)c1ccccc1)c1ccccc1 (configuration not stated)	nt	18.1%	nt	nt	nt	6.9%
CC(C)(C)Nc1nc(NCc2cccnc2)nc(N2CCOCC2)n1	?	35.0%	5.22µM*	10.0%	0.6%	-16.7%
O=C(CSc1ccc(-c2ccccn2)nn1)Nc1ccc(F)c(F)c1	-102.3%	-3.4%	-21.1%	?	-36.7%	10µM*
CCOC(=O)/C(=C/C=C/c1ccccc1)NC(=O)c1ccccc1	10.4µM*	1.1%	16.7%	-0.8%	-15.5%	?
CCN1CCN(c2nc(Nc3ccccc3F)nc(N)c2[N+](=O)[O-])CC1	?	-10.8%	67.0%	-5.1%	3.6%	6.0%
Fc1ccc2nc(Nc3nc4c(F)cc(F)cc4s3)sc2c1	10.4µM*	64.7%	0.0%	-16.8%	-13.6%	1.4%
O=C(CN1C(=O)NC(c2ccccc2)(c2ccccc2)C1=O)N1CCN(c2ccccc2F)CC1	?	?	13.1µM*	1.5%	nt	?
NC(=O)CSc1nnc(-c2ccc([N+](=O)[O-])cc2)o1	-3.7%	12.5%	-5.0%	0.6%	4.8%	17.3%
O=C(Cn1cnc2ccccc2c1=O)c1ccc(OC(F)F)cc1	4.3%	5.3%	-8.0%	-0.4%	-50.6%	-5.2%
CCC(=O)Nc1sccc1C(=O)OC	nt	-4.5%	13.1%	?	8.0%	1.3%
CC(=O)c1c(Cl)nc2ccc(Br)cc2c1-c1ccccc1	11.0%	-0.9%	-21.0%	-0.2%	-7.0%	?
O=C(NCCc1nc2ccccc2[nH]1)c1cc([N+](=O)[O-])cc([N+](=O)[O-])c1	?	-2.7%	4.65µM*	22.6%	4.1%	-5.9%
Cc1nc2c(C#N)c(C)[nH]n2c(=O)c1Cc1ccccc1	19.2%	-4.2%	16.7%	10.4%	8.7%	-7.8%
COc1ccc(C(=O)c2[nH]c(N)c(C(=O)NCCc3c[nH]c4ccccc34)c2-c2ccc(C(F)(F)F)cc2)cc1	nt	35.6%	nt	nt	nt	nt
SMILES	Pf growth 96h	AMA1-RON2 inh	Pf growth 48h	SARS PLpro yeast	NS1 inh	HCV inh
CCCn1c2ccc(C)cc2c2nnc(SCCN3CCCCC3)nc21	9.28µM*	8.9%	?	0.3%	?	8.91µM*
Oc1ccc(N2CCN(C(c3ccccn3)c3nnnn3C3CCCC3)CC2)cc1 (configuration not stated)	7.8%	4.9%	10.4µM*	-6.1%	11.7%	-3.7%
O=C(Nc1ccc(Oc2cccnc2)cc1)C1CCN(Cc2cccc(Cl)c2)CC1	-6.6%	0.3%	?	1.6%	18.5%	?
CCCn1cnc2scc(-c3ccc(C)c(C)c3)c2c1=O	10.4µM*	14.1%	2.4%	-8.6%	-22.2%	-20.8%
Cc1cc(NC(=O)CSCC(=O)OCC(=O)c2cccc(Br)c2)no1	-16.2%	-8.6%	-9.8%	0.8%	nt	13.0%
Cc1cc(N=Nc2ccc(C)c(N=Nc3cc(C)c(N)cc3N)c2)c(N)cc1N	134.4%	22.4µM*	83.7%	1.4%	5.2%	-22.3%
NC(=O)c1ccc(=O)n(Cc2ccc(Cl)cc2Cl)c1	30.4%	-1.9%	-6.7%[0.00184 µM]	1.0%	-3.7%	1.7%
O=C(Cc1ccc(S(=O)(=O)N2CCOCC2)s1)Nc1ccc(N2CCOCC2)cc1	257.5%	-15.5%	171.3%	2.3%	nt	14.8%
O=C(O)c1cn(-c2ccccc2)nc1-c1ccc(Cl)cc1	nt	10.9%	nt	nt	nt	nt
